# Compound activity (PubChem BioAssay)
# Compounds with a hit are over-represented: about 7.1% of the library has one in this group of screens.
# Cav32 inh: human Cav3.2 channel inhibition, primary screen. O95180. Cav3.2-expressing cells, Fluo-4 calcium fluorescence FDSS; active compounds read low. B-score at 10 µM. actives 4% (n = 100,000);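 active means single-dose well whose peak fluorescence ratio is a statistical outlier from its plate by either plate-standardised score or position-corrected B-score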
# M1 antagonist: M1 muscarinic receptor (rat) antagonism | B-score at 10 µM | actives 3.4% (n = 64,000) | AID 628 | P08482 | CHO-M1 cells, Fluo-4 calcium, ACh EC80 antagonist mode; active compounds read low;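 active means calcium fluorescence response, raw or row-and-column corrected B-score, differing from the plate sample mean either way at a set confidence level, mostly lower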
# Pyk2 oligo antag: antagonists of human Pyk2 oligomerization. Q14289. Q293 cells, Pyk2 FERM NanoBiT luminescence; active compounds read low. z-score (the deposit names both 25 µM and 10 µM). actives 0.83% (n = 99,000);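 active means Z-score of -3 or lower, scaled per plate to the spread of control and sample wells; inactive means z-score above -3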;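 further: negative z-score means lost luminescence so less FERM oligomerization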
# M1 ag: agonists of M1 muscarinic receptor; CHO-M1 cells, Fluo-4 calcium fluorescence, agonist mode; active compounds read high; B-score at 10 µM; actives 3% (n = 64,000);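 active means fluorescence rise, raw or as B-score row- and column-corrected plate score, outside the 99.7% band of its plate's samples, either direction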
# The depositor's hits bear a star; . = no result given.
SMILES,Cav32 inh,M1 antagonist,Pyk2 oligo antag,M1 ag
CCCCOc1ccc(N2C(=O)CC(NCCc3ccc(S(N)(=O)=O)cc3)C2=O)cc1 (centres undefined),-0.3,.,1.2,.
CCCOc1ccc(C(=O)NNC(=S)NC(=O)c2cc(-c3ccccc3)nc3ccccc23)cc1,-7.3*,.,-0.67,.
c1cc(CN2CCCCC2)cc(OCCCNc2nc3ccccc3s2)c1,-4.3*,.,.,.
Cc1ccc(C)c(S(=O)(=O)C(C#N)c2nc3ccccc3nc2N2CCCC2)c1 (centres undefined),-1,-0.21,-0.01,-1
COc1cc(/C=C(\C#N)c2nc3ccccc3[nH]2)ccc1Oc1ccc([N+](=O)[O-])cn1,-0.22,.,-3.3*,.
O=C(NCCc1ccc(Cl)cc1)C1CCC(CNc2c(N3CCCCC3)c(=O)c2=O)CC1 (centres undefined),0.19,.,.,.
CCCCn1c(=NC(=O)c2cccnc2)c(C#N)cc2c(=O)n3cccc(C)c3nc21,.,.,-0.7,.
Cc1cccc(OCc2nc(C#N)c(NCc3ccc4c(c3)OCO4)o2)c1,-6.8*,0.047,1.4,-0.8
Cc1nn(Cc2ccccc2Cl)c2sc(C(=O)NC(C)(C)C)cc12,-1.1,.,0.25,.
CCCCC1(Cc2ccc(OC)c([N+](=O)[O-])c2)C(=O)N(c2ccccc2)N(c2ccccc2)C1=O,-3.6*,.,0.36,.
Cc1nn(Cc2ccccc2)c(C)c1NC(=O)c1cc(-c2cccs2)on1,-4.8*,-0.63,0.24,0.16
O=C(CSCc1cnn(-c2ccccc2)c1-n1cccc1)NCc1ccc2c(c1)OCO2,-7.7*,-1.6,0.38,0.27
O=c1cc2c(nn1Cc1ccccc1Cl)-c1ccccc1CC2,-2.7,.,-0.44,.
CC(C)(C)NC(=O)CN(C(=O)Cn1nnc(-c2ccc(Cl)cc2)n1)C1CCN(Cc2ccccc2)CC1,-7.6*,.,1,.
COc1ccccc1N1CCN(CCCCN2C(=O)c3ccccc3C2=O)CC1,-0.38,.,.,.
Cc1cccc(N(CC(=O)NCCSCc2ccco2)S(=O)(=O)c2ccccc2)c1,-4.1*,.,0.26,.
Cn1cc(-c2nnc(-c3ccccc3)o2)c2ccccc21,-1.4,.,-1.5,.
NC(=O)c1cc(Cc2ccccc2)sc1NC(=O)c1ccco1,0.8,0.15,-3.1*,1.5
COc1ccccc1NC(=O)C1=C(C)Nc2nc(-c3ccccc3)nn2C1c1ccccn1 (centres undefined),-7.6*,.,-0.13,.
CCCCNCCCCOc1ccccc1,0.49,.,1.2,.
CCCCn1c(SCC(=O)NCc2ccco2)nc2ccccc2c1=O,-2,.,-1.2,.
COc1ccc(C(=O)Nc2ccc(S(=O)(=O)Nc3nccnc3OC)cc2)cc1OC,0.1,-19*,1.2,25*
Cn1c(C(=O)NCc2ccc3c(c2)OCO3)cc2sccc21,-2.3,-0.018,-0.92,-0.28
O=C(Cc1ccccc1)NCC(=O)OCC(=O)c1ccc(OC(=O)c2ccccc2)cc1,-0.11,.,0.07,.
CCN1CCc2c(sc(NC(=O)Nc3ccc(Cl)c(Cl)c3)c2C(N)=O)C1,.,.,-0.3,.
SMILES,Cav32 inh,M1 antagonist,Pyk2 oligo antag,M1 ag
Cc1ccc(C2C(C(=O)c3ccco3)=C(O)C(=O)N2c2nnc(C)s2)cc1 (centres undefined),-0.22,.,-0.46,.
CCOC(=O)c1ccc(NC(=O)C2CCN(S(=O)(=O)CC)CC2)cc1,0.82,0.088,0.73,0.2
O=[N+]([O-])c1cc(S(=O)(=O)Nc2ccccc2)ccc1-n1nnc2ccccc21,-6.3*,.,-0.67,.
CCOC(=O)C1CCCN(CCC(=O)Nc2ccc(C)cc2)C1 (centres undefined),0.56,.,0.35,.
Cn1cc(Cl)c(C(=O)OCC(=O)Nc2nc(-c3ccc(Br)cc3)cs2)n1,-5.9*,.,-0.71,.
CCCCCCCCCCn1c2c(c(=N)c3c1CCC3)CCC2,-7*,.,-1.3,.
O=C(CN1CCC(n2nnc3cc(F)ccc32)CC1)Nc1ccc2c(c1)CCC2,-5.6*,-1.3,0.58,0.3
Cc1ccc(C)c(NC(=S)NC(NC(=O)/C=C/c2ccccc2)C(Cl)(Cl)Cl)c1 (centres undefined),-6.9*,.,-0.75,.
CCC(C)Oc1cccc(C(=O)Nc2ccccc2N2CCOCC2)c1 (centres undefined),-5.3*,-0.24,-3,0.049
CCCN(CC(=O)Nc1c(C)cccc1CC)C(=O)SCC,-0.92,.,-0.62,.
c1ccc(-c2cn3nc(-c4ccccc4)c(-c4ccccc4)nc3n2)cc1,-5.3*,.,-0.23,.
N#Cc1ccc(C(c2nnnn2C2CCCC2)N2CCC(Cc3ccccc3)CC2)cc1 (centres undefined),-6.2*,.,-1.1,.
CC(C)CCn1c(SCCc2ccccc2)nc2c1c(=O)[nH]c(=O)n2C,.,0.36,-1.5,-0.0074
NCCCC[C@H](NC(=O)C1CCNCC1)c1nnc(CN)o1,0.14,.,.,.
Cc1nn(Cc2c(F)c(F)c(F)c(F)c2F)c(C)c1NC(=O)c1ccc(COc2ccc(F)cc2)o1,-4.9*,.,-0.31,.
CN(c1ccccc1C(=O)Nc1cccc(Cl)c1Cl)S(C)(=O)=O,1,.,0.17,.
O=C(CSc1nnc(CCc2ccccc2)n1-c1ccc(Cl)cc1)NCc1ccccc1,-5.9*,.,-0.94,.
CN(C(=O)c1ccc2c(c1)C(=O)N(CCC1=CCCCC1)C2=O)C1CCCCC1,-6.1*,.,.,.
O/N=C/c1cc(Br)ccc1OCc1ccccc1F,-1.6,.,-1.1,.
COc1cc(/C=C(/C#N)c2ccccc2)ccc1Oc1ccc([N+](=O)[O-])cn1,-2.4,.,0.38,.
COc1ccc(S(=O)(=O)C(C#N)c2nc3ccccc3nc2N2CCCCC2)cc1 (centres undefined),-4.8*,0.12,-0.57,-0.26
O=[N+]([O-])c1cccnc1N1CCC(c2cc(-c3ccc(Cl)cc3Cl)n[nH]2)CC1,-0.49,.,-2.7,.
COc1cc(NC2c3ccccc3C(=O)N2Cc2ccc3c(c2)OCO3)cc(OC)c1OC (centres undefined),-0.75,.,.,.
COc1ccc(C(=O)OC(C(=O)c2ccccc2)c2ccccc2)cc1 (centres undefined),-3.6,.,-2,.
O=C1c2ccccc2C(=O)N1CCCc1nc2ccccc2c(=O)n1-c1cccnc1,1.6,-0.3,.,3
SMILES,Cav32 inh,M1 antagonist,Pyk2 oligo antag,M1 ag
CNC(=S)N(Cc1ccc2c(c1)OCO2)C1CC(=O)N(c2ccc(F)cc2)C1=O (centres undefined),-4*,.,-0.19,.
CC1(C)[C@@H](O)CC[C@]2(C)C3C(O)C=C4[C@H]5C[C@@](C)(C(=O)O)CC[C@]5(C)CC[C@]4(C)[C@]3(C)CC[C@@H]12 (some centres undefined),-1.6,.,.,.
O=C(N1CCN(c2cccc(Cl)c2)CC1)C1(S(=O)(=O)c2ccc(Cl)cc2)CC1,-4.7*,.,1.1,.
COC(=O)c1cc2sccc2n1CC(=O)Nc1cccc(SC)c1,-1,0.32,-3.6*,0.008
CC1CCCC(NC(=O)COC(=O)CCC2CCCC2)C1C (centres undefined),0.29,.,0.91,.
CCOC(=O)N1CCN(c2c(NCCCN(CC)CC)c(=O)c2=O)CC1,0.87,.,-0.14,.
O=C(O)c1ccccc1C(=O)N(Cc1ccccc1)Cc1ccccc1,-1.9,.,0.88,.
COCCNc1nc(SCc2ccccc2)nc2sc3c(c12)CCC3,-4.5*,.,-0.44,.
O=c1ccc(NS(=O)(=O)c2ccc(Cl)cc2)cn1Cc1ccc(Cl)c(Cl)c1,-4.4*,.,1.6,.
CC(C)c1ccc(O)c(NC(=O)c2ncn[nH]2)c1,.,2.3*,-0.02,0.2
Cc1ccc(C(=O)NCCSc2c(C)[nH]c3ccccc23)cc1[N+](=O)[O-],-6.9*,.,.,.
CCCCNC(=O)c1onc(CSc2cccc3ccccc23)c1C(=O)O,-3.1*,.,.,.
